m5-HT2A agonist: mouse HTR2A agonism via beta-arrestin recruitment; CHO-K1 mHTR2A beta-arrestin complementation, luminescence; percent of 30 µM serotonin response; 360,000 tested, 0.66% active; activation, % at 7.6 µM;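 active = activation above a run cutoff, the mean activation of all tested compounds plus 3 SD, cut at about 14% in these data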;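 also: 0% = plate median of compound wells and 100% = 30 µM serotonin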
JMJD2C inh: human JMJD2C demethylase inhibition; GST-JMJD2C(1-420) H3K9me3 demethylation, DELFIA europium; inhibition, % at 2.35 µM; 330,000 tested, 0.069% active;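 active = more than half of a compound's replicate wells show inhibition beyond 50%, single wells judged on their own value; inconclusive = some, but no more than half, of replicates pass 50% inhibition; inactive = no replicate passes 50% inhibition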;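 also: signal counts dimethyl H3K9 product captured on neutravidin plate; 0% = median of DMSO wells and 100% = 0.3 times that DMSO median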
MEX-5 binding: C. elegans MEX-5 TCR-2 RNA binding activity; Q9XUB2; MEX-5/FITC-TCR2 RNA binding, fluorescence polarization; stronger effect = lower value; 300,000 tested, 0.38% active; activity score (negative = inhibition of binding), % at 10 µM;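 active = inhibition past about -25% in most replicates, and total fluorescence under double the plate's negative control median, limit read from the data; inconclusive = replicates evenly split on the limit, or fluorescence at least double controls; inactive = too little inhibition in most replicates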;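 also: 0% = DMSO and -100% = 5 µM competing unlabeled TCR2 RNA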
V-ATPase pH: alters yeast V-ATPase proton transport. response, % at 10 µM. S. cerevisiae, pHLuorin cytosolic pH fluorescence. AID 504577. 350,000 tested, 0.37% active; in the data active = response mostly above about 7.3%, no sharp cut-off; inactive = mostly below about 5.4%; also: actives read high
VLA-4 inh: inhibition in a human VLA-4 binding assay | P13612 | VLA-4 expressing cells, ligand binding flow cytometry | inhibition, % (about 7 µM as worked out from the volumes in the protocol) | 330,000 tested, 0.2% active | AID 2557; in the data active = inhibition above about 50%
Exocytosis inh: blocks lytic granule exocytosis | TALL-104 LAMP-1 surface exposure, flow cytometry; cells stimulated with thapsigargin and PMA | inhibition, % at 10 µM | 360,000 tested, 0.66% active | AID 651702;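 active = inhibition above about 55%, limit read from the data; inconclusive = no clear call, values can overlap the other calls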
OPRM1 ag: counter-screen for mouse HTR2A agonists: human mu opioid receptor agonists; U2OS OPRM1 beta-arrestin PathHunter, luminescence; DMSO 0%, DAMGO 9.3 µM 100%; 2,300 tested, 5.3% active; shares compounds with m5-HT2A agonist; activation, % at 9.3 µM;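 active = mean activation above the mean of DMSO-only wells plus 3 SD, cut at about 0.5% in these data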
Target sequence (P35372 whole entry, looked up): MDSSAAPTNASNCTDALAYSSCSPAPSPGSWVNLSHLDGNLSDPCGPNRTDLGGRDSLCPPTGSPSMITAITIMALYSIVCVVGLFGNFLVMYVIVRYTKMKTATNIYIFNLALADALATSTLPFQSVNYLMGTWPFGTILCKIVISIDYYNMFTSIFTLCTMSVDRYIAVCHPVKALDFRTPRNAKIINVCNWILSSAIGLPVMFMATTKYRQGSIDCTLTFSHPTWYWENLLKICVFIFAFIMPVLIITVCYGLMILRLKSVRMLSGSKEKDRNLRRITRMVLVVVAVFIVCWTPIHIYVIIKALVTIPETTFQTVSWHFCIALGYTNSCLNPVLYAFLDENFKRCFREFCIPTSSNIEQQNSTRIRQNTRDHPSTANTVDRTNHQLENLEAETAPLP
m5-HT2A ag conf: mouse HTR2A agonism confirmed; CHO-K1 PathHunter beta-arrestin recruitment, luminescence; DMSO 0%, 30 µM serotonin 100%; AID 624381; shares compounds with m5-HT2A agonist; activation, % at 7.6 µM; 2,300 tested, 19% active;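 active = mean activation across triplicates above the hit threshold derived in the original primary screen, cut at about 15% in these data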
* hit, by the source's call; ? = inconclusive; . = not tested or not shown. This is a sample that favours compounds with a hit; in the whole collection about 2.2% have one here.

SMILES	m5-HT2A agonist	JMJD2C inh	MEX-5 binding	V-ATPase pH	VLA-4 inh	Exocytosis inh	OPRM1 ag	m5-HT2A ag conf
Cc1cc2oc(=O)cc(Cn3ccnc3)c2cc1Cl	26*	-1	-1	0	14	7	-1	-3
Cc1cccn2c(=O)c(C(=O)NC3CCCCC3)c(O)nc12	1	-1	-1	-2	-16	8	.	.
CCCCN(CC)CCCNC(=O)CC1Oc2ccccc2NC1=O (stereo not given)	27*	-2	-2	-1	1	-1	-1	90*
O=C(CNC(=O)c1cccc(F)c1)N/N=C/c1cc(Br)ccc1OC(=O)/C=C/c1ccco1	-2	0	-4	1	.	13	.	.
CC(=O)Nc1ccc(NC2CCCCC2NS(=O)(=O)c2ccccc2)cc1 (stereo not given)	0	7	1	2	16	-4	.	.
Cc1ccc(CN2CCN(/N=C/c3ccc(C(=O)O)cc3)CC2)c(C)c1	1	4	1	1	5	-5	.	.
CCCCCCCCCCCCCCCC[n+]1cccc2ccccc21	4	0	.	11	-23	40	.	.
CCOc1cc(C2C(C(C)=O)=C(C)Nc3ncnn32)ccc1O (stereo not given)	15*	5	0	3	2	1	-1	-3
Cc1ccc(OC(=O)N(C)C[C@@H]2OCc3cn(nn3)CCCC(=O)N([C@@H](C)CO)C[C@H]2C)cc1	2	.	.	-3	.	-1	.	.
Cc1ccc(C)c(N(CC(=O)NC2CCCCC2)C(=O)CNC(=O)c2ccco2)c1	2	10	1	-2	11	13	.	.
COc1ccc2[nH]c(C)c(CCNC(=S)Nc3ccccc3C)c2c1	16*	6	1	-2	8	-3	0	-4
O=C(c1ccco1)N1CCN(CCCCN2C(=O)c3ccccc3C2=O)CC1	17*	2	-1	-1	11	4	-1	54*
O=C(C1CC(=O)N(c2ccc3c(c2)OCCO3)C1)N1CCN(c2cccc(C(F)(F)F)c2)CC1 (stereo not given)	4	-1	-2	3	26	-3	.	.
CCCc1cc(CCC)n2nc(N)nc2n1	15*	.	.	4	.	-9	0	-3
Cc1cc(Cl)c(S(N)(=O)=O)cc1OCC(N)=O	2	4	1	1	13	3	.	.
Cc1ccc(N(C)S(=O)(=O)c2csc(C(N)=O)c2)cc1C	15*	-4	1	2	10	-7	0	2
C#CCN(C[C@@H]1[C@@H](OC(=O)NCc2ccccc2F)[C@@H](OC(=O)NCc2ccccc2F)Cn2c(=O)ccc(=O)n21)S(=O)(=O)c1ccc(C)cc1	2	.	.	-1	.	-3	.	.
COC(=O)c1cc(=O)nc(NN=Cc2ccc(OC)cc2)s1	17*	.	.	.	.	24	0	0
COC(=O)c1c(-n2c(C)cc(C=O)c2C)sc2c1CCCC2	6	10	0	-2	12	-2	.	.
COc1cc2c(C#N)c(N3CCCC3)nc(N)c2c(N)n1	1	7	-1	0	-6	-7	.	.
CCCc1[nH]nc2c1C(c1ccsc1)C(C#N)=C(N)O2 (stereo not given)	21*	-2	2	2	-13	2	-1	-4
Cc1ccc(/C=C2\SC(N3CCCC3)=NC2=O)cc1	.	-1	-1	.	12	.	.	.
CC(=O)c1cn(CC(=O)Nc2ccccc2C)c2ccccc12	8	12	1	0	13	-2	.	.
COc1ccc(C2=CC(=O)C[C@H](CN3C(=O)c4ccccc4C3=O)N(C(=O)OC(C)(C)C)O2)cc1	15*	.	.	4	.	2	-1	-5
CC(=O)OC[C@]12CC[C@H]3[C@@](C)(CC[C@H]4C(C)(C)CCC[C@]34C)[C@@H]1C[C@H](C1=CC(=O)O[C@H]1OC(C)=O)O2	.	5	.	.	6	.	.	.
SMILES	m5-HT2A agonist	JMJD2C inh	MEX-5 binding	V-ATPase pH	VLA-4 inh	Exocytosis inh	OPRM1 ag	m5-HT2A ag conf
COC(=O)C1=C[C@@H](C(=O)OC)[C@@H]2C3=C(C(=O)[C@@]2(C)NC(=O)c2ccccc2)[C@H](C)C(C(=O)OC)=C(C(=O)OC)[C@@H]3C1	-5	7	2	-3	-15	9	.	.
CC(=NC1CC1)c1c(-c2ccccc2)[nH]n(-c2nc3ccccc3s2)c1=O	15*	-1	0	0	-6	12	-1	11
CCCN1CCN(C(=O)Cn2nc(C)n3c(cc4c(OC)cccc43)c2=O)CC1	3	.	.	4	.	0	.	.
O=C(N[C@H](CO)Cc1ccccc1)[C@H]1O[C@@H](n2ccc(=O)[nH]c2=O)[C@H](O)[C@@H]1O	1	.	.	.	.	3	.	.
O=[N+]([O-])c1cccc(S(=O)(=O)NCCc2cn3ccccc3n2)c1	15*	-2	-2	-13	10	-2	0	-2
CCCCOc1ccc(NC(=O)CCSc2nccn2C)cc1	-4	-11	3	-2	4	-1	.	.
COc1cc2c(cc1/C=C/C(=O)O)OC(C)C2 (stereo not given)	4	4	4	-2	5	-1	.	.
O=C1Nc2ccccc2-n2nnnc2C1N1CCN(C(=O)c2ccco2)CC1 (stereo not given)	20*	.	.	.	.	-3	-1	-5
CC(OC(=O)CCN1C(=O)C2CC=CCC2C1=O)C(=O)Nc1cccc(C#N)c1 (stereo not given)	-4	6	0	-2	9	-3	.	.
CC(C)OCCCNC(=O)CCCC(=O)Nc1ccc(OCCc2ccccc2)cc1	-6	-9	2	-3	15	-7	.	.
COc1ccccc1N(C)S(=O)(=O)c1ccc(C(=O)Nc2nc(C)c(C(C)=O)s2)cc1	18*	.	.	-6	-9	0	0	-2
O=C(CCC1CCCCC1)Nc1cccc(C(=O)Nc2ccc(C(=O)O)cc2)c1	10	9	-3	5	3	-19	.	.
C[C@@H]1CN([C@@H](C)CO)S(=O)(=O)c2ccc(-c3ccccc3)cc2O[C@@H]1CN(C)Cc1ccccc1C(=O)O	19*	.	.	-1	.	2	-1	-1
COc1ccccc1NC(=O)CN1CCN(c2ccccn2)CC1	16*	39	-1	2	0	-2	0	37*
COc1ccc(/C=C2\SC(=S)N(CCC(=O)Nc3cccc(O)c3)C2=O)cc1OC	4	-6	2	1	2	-2	.	.
CCN1CCN(Cc2nnc(-c3ccc(C)cc3)o2)CC1	17*	3	0	0	5	3	-1	-4
CCCCN(C(=O)CC1CCCC1)c1c(N)n(CCCC)c(=O)[nH]c1=O	3	-2	.	-2	10	-13	.	.
Cc1ccccc1-c1ccc(/C=C2/SC(N3CCOCC3)=NC2=O)o1	21*	-47	?	-1	6	20	-1	89*
C=CCO/N=C(/C)c1ccc(Oc2cnccn2)cc1	0	14	0	0	3	0	.	.
Cc1ccsc1CN1CCN(c2ccccn2)CC1	35*	-2	-1	-1	0	-2	-1	98*

Screening data (PubChem BioAssay)
